HT1080 IDH1KD tx – kills HT-1080 cells with IDH1 knockdown. HT-1080 IDH1 knockdown viability, ATP luminescence, 48 h. Potency, µM (series often up to 46.1 µM), inactives show at the top dose activity, negative = toxicity, hits mostly cytotoxic. 360,000 compounds, 2% hits;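 also: potency is read from the fitted curve at half-maximal effect; 0% = DMSO wells and -100% = cell-free medium wells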
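In this qHTS, HT-1080 cells depleted of IDH1 are exposed for 48 h at 37 °C to compound titrations. Toxicity is scored from CellTiter-Glo luminescence, with DMSO as full viability and medium alone as none.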
IL1B secr inh – blocks inflammasome-driven IL-1 beta release; THP-1 LPS/ATP IL-1B secretion, AlphaLISA, 16 h; active compounds read low; 360,000 compounds, 4.7% hits; activity change, % at 57.5 µM; in the data active = activity change below about -50%; inconclusive = mostly about -30% to -49%
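THP-1 cells pretreated 1 hr with compounds (up to 57.5 uM final), then stimulated with LPS (250 ng/mL final) plus ATP (1.25 mM final); secreted IL-1B measured by AlphaLISA after 16 hr, decreased signal indicating inhibition.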
DT40 TDP1 no CPT – qHTS for Inhibitors of human tyrosyl-DNA phosphodiesterase 1 (TDP1): qHTS in cells in absence of CPT; DT40 Tdp1-/- hTDP1 cells, no CPT, ATP luminescence, 48 h; Potency, µM (doses to about 46.2 µM), inactives show at the top dose activity change, negative = growth inhibition, usual class: inhibitors; 420,000 compounds, 15% hits; AID 686978, 2013; also: potency is read from the fitted curve at half-maximal effect; nearly all actives have a fitted effect of over 55% in size
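Readout: luminescence from CellTiter-Glo after 30 min in the dark at RT. Cells: DT40 Tdp1-/- with stable hTDP1, 400/well. Exposure: compounds alone, ≥48 hr, 37 °C.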
HT1080NT lethal – kills 2HG-producing HT-1080-NT fibrosarcoma cells | HT-1080-NT fibrosarcoma viability, CellTiter-Glo ATP luminescence, 48 h | Potency, µM (titrated, usually from 46.1 µM), for the others: at the highest dose activity, negative = less viability, usual class: cytotoxic | 360,000 compounds, 1.6% hits | AID 686970;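 also: NT is the 2HG producing partner of a matched IDH1 knockdown line; potency is read from the fitted curve at half-maximal effect; 0% = DMSO-treated cells and -100% = media-only wells without cells; nearly all actives have a fitted effect of over 55% in size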
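Viability of the 2HG-overproducing fibrosarcoma line after 48 hours of compound exposure at 37 degrees C was determined by luminescence with CellTiter-Glo, and concentration-effect curves were then fitted and categorized.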
TDP1 cell CPT – growth inhibition of DT40 Tdp1-/-;hTDP1 cells with camptothecin (screen for TDP1 inhibitors) | chicken DT40 Tdp1-/-;hTDP1 cells + 20 nM CPT, ATP luminescence, 48 h | Potency, µM (doses to about 46.2 µM), without a hit: at the top dose activity change, negative = growth inhibition, hits mostly inhibitors | 420,000 compounds, 12% hits | AID 686979; also: potency is read from the fitted curve at half-maximal effect; nearly all actives have a fitted effect of over 55% in size
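Chicken DT40 Tdp1-/- cells stably complemented with human TDP1 were seeded at 400 cells/well in medium containing 20 nM camptothecin, exposed to pin-transferred compounds, and grown at 37 °C for at least 48 hr. Viability was read as ATP luminescence.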
ALOX12 inh – inhibitors of human 12S-lipoxygenase ALOX12 | P18054 | Potency, µM (titrated, usually from 108 µM), for the others: at the top dose activity change, negative = inhibition, hits mostly inhibitors | purified 12hLO, xylenol orange hydroperoxide absorbance | 580,000 compounds, 1.1% hits; also: potency is read from the fitted curve at half-maximal effect
Target sequence (P18054 whole entry, looked up): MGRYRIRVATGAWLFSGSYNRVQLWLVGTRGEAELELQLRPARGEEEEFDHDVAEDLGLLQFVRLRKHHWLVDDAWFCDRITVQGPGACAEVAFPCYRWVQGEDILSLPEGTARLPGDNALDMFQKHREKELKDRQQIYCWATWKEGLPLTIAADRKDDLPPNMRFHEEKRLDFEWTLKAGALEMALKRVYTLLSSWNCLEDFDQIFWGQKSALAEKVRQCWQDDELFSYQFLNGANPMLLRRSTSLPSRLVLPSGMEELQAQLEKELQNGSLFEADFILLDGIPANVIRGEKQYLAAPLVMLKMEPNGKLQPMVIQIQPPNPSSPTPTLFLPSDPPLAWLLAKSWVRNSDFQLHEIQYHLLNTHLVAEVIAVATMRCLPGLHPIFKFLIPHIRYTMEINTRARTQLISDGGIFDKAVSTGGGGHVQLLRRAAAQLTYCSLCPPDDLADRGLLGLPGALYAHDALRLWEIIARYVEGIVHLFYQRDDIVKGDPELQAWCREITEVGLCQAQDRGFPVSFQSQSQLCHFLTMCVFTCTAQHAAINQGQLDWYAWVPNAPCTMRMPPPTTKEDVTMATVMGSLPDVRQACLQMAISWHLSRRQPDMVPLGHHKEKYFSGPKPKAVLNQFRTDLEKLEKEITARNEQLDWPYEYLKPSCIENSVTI
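Purified human 12hLO at 150 nM in 25 mM Hepes, 0.01% Triton X-100, pH 7.0, preincubated 15 min at room temperature with compound. Reaction started with 40 uM arachidonic acid, 30 min at room temperature. Hydroperoxide measured by Fe-xylenol orange, 573/405 nm absorbance ratio.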
* marks the source's active call; other numbers are inactive results; i = inactive; ? = inconclusive; · = no result given; ! = not confirmed by another sample; [ ] = dose if it differs, or a comment. Only a selection was taken, and hits are over-represented in it overall. Unless noted, calls follow the shape of the dose curve; as a rule, active = well fitted curve in the direction sought with a large enough effect; inconclusive = small, poorly fitted or top-dose-only effect, or another doubt; inactive = no such curve, though single readings can be large; an effect the other way counts as inactive or inconclusive. Unless noted, % is scaled to controls: 0 for no effect and ±100 for the full control effect.

SMILES | HT1080 IDH1KD tx | IL1B secr inh | DT40 TDP1 no CPT | HT1080NT lethal | TDP1 cell CPT | ALOX12 inh
OC(COC(c1ccccc1)c1ccccc1)CN1CCc2ccccc2C1 (configuration not stated) | ? | -87* | 21µM* | -30% | ? | 1%
CCSc1ccc([C@@H]2[C@@H]3C(=O)N(CC)C(=O)[C@@H]3[C@]3(C(=O)OC)CCCCN23)cc1 | -14% | 13 | 23µM* | -10% | 16µM* | -17%
Cc1cccc(NC(=S)NCCSc2ccc(Cl)cc2)c1 | ? | -105* | -27% | -22% | -3% | ?
CCOc1ccc(NC(=O)c2c(NC(=O)CN3CCCC3)sc3c2CCC(C(C)(C)C)C3)cc1 (configuration not stated) | · | · | · | · | · | 29%
NS(=O)(=O)c1ccc(Nc2ccc3cc(S(=O)(=O)N4CCCCC4)ccc3n2)cc1 | 0% | ? | ? | 0% | ? | -18%
COC(=O)c1ccc(C(=O)OC)c(NC(=O)CN2CCN(c3ccccc3)CC2)c1 | 4% | 29 | -26% | 16% | ? | -8%
COCCNC(=O)CC(c1ccc(Cl)cc1)c1c[nH]c2ccc([N+](=O)[O-])cc12 (configuration not stated) | · | · | · | · | · | 7.1µM*
Cc1ccc(CN2CCCCCNC(=O)[C@@H]3CCC[C@@H]32)o1 | · | · | · | · | · | 79%
O=C(NN=Cc1ccccc1O)C(O)c1ccccc1 (configuration not stated) | ? | 127 | 21µM* | -23% | ? | -23%
CC(C)(C)c1ccc(OCCCNCc2ccccc2)cc1 | -4% | -102* | ? | -8% | ? | ?
CC(=O)N1CCC(Cc2nc(-c3ccccc3)n[nH]2)CC1 | · | · | · | · | · | 12%
C=C(C)C1CC=C(C)/C(=N\NC(=S)Nc2ccccc2)C1 (configuration not stated) | · | · | · | · | · | 3%
O=C(N[C@@H]1CN(Cc2ccccc2)C[C@H]1CO)c1ccc(=O)[nH]c1 | · | · | · | · | · | 26%
CCc1cc(C(=O)N/N=C/c2ccc(O)cc2O)c2ccccc2n1 | ? | 131 | ? | ? | 8.2µM* | i
Cc1cc(C(=O)CN2C(=O)C(=O)N(Cc3ccccc3)C2=O)c(C)n1-c1ccc2c(c1)OCCO2 | ? | 25 | 21µM* | ? | 15µM* | ?
Cc1ccc(S(=O)(=O)c2cc(OC(=O)c3ccco3)ccc2OC(=O)c2ccco2)cc1 | -6% | 4 | 16µM* | -2% | ? | -7%
O=C(CSc1cccc[n+]1[O-])N1CCCCCC1 | 1% | -10 | 0% | 24% | -7% | -28%
CCCCN(C)C(=O)C1CCC(Cn2c(=O)c3sccc3n(CC(=O)N(CC)CC)c2=O)CC1 (configuration not stated) | · | · | · | · | · | -1%
CN(C)C(=O)c1ccc(OC2CCN(C(=O)C3CCCC3)CC2)nc1 | · | · | · | · | · | 11%
Cc1ccc(C(C)C)c(OCC(=O)NCC2(N3CCOCC3)CCCCC2)c1 | · | · | 7.3µM* | · | 9.2µM* | ?
COCCc1noc([C@@H]2CN(Cc3ccoc3)C[C@H]2CO)n1 | · | · | · | · | · | -2%
c1ccc(-c2nnc(CN3CCCc4ccccc43)o2)cc1 | -5% | 16 | 23µM* | -2% | ? | 0%
CN(CC(=O)Nc1ccc(Cl)c(C(F)(F)F)c1)C(=O)/C=C/c1ccco1 | -6% | i | 18µM* | 3% | 18µM* | ?
Cc1ccccc1C(=O)NCCc1c[nH]c2ccccc12 | · | · | · | · | · | -26%
Cc1ccc(CNC(=O)CN2C(=O)CSc3c2c(C)nn3-c2ccccc2)cc1 | · | · | 0% | · | -4% | -22%
SMILES | HT1080 IDH1KD tx | IL1B secr inh | DT40 TDP1 no CPT | HT1080NT lethal | TDP1 cell CPT | ALOX12 inh
O=C(CSc1ccccc1)Nc1ccc(Cl)c(S(=O)(=O)N2CCOCC2)c1 | -15% | -23 | -26% | -20% | -2% | -26%
O=C(Nc1cccc(F)c1)C1CCCN(S(=O)(=O)c2ccccc2)C1 (configuration not stated) | -14% | 2 | ? | -2% | 18µM* | -3%
Cc1cccc(OCCn2cnc(Cl)c2Cl)c1 | -7% | -52* | -16% | 7% | -28% | ?
O=C(Cc1ccc(Cl)c(Cl)c1)Nc1ccc(S(=O)(=O)Nc2ncccn2)cc1 | -13% | 15 | -20% | -19% | 13% | -12%
CCN(CC)c1nc2c3c(nc4c(c3c1C#N)CC(=O)N4c1ccc(Cl)cc1)NC(C)=N2 | -1% | -8 | 18µM* | -1% | ? | ?
CCN(CC)C(=O)c1ccc(S(=O)(=O)Cc2ccc(C)cc2)c([N+](=O)[O-])c1 | -12% | -68* | ? | -18% | ? | 5%
CCOc1ccc(NC(=S)NCc2ccco2)cc1 | 11% | -3 | -2% | 7% | 3% | ?
Cc1cc(N2CCCCC2)n2ncc(-c3ccccc3)c2n1 | -22% | 15 | 29µM* | -25% | ? | 0%
Cc1cc(Br)cc(/C=N/NC(=O)c2ccc3c(c2)OCO3)c1O | 16µM* | 69 | 23µM* | ? | 18µM* | -9%
CCC(C)(C)C(=O)N1C[C@@H](CO)[C@H](c2ccncc2)C1 | · | · | · | · | · | 22%
CCN(CC)C(=O)C(NC(=O)c1ccccc1)C1CCN(S(=O)(=O)c2ccc(C)cc2)CC1 (configuration not stated) | · | · | · | · | · | 21%
Cc1ccc(C(=O)n2c(-c3ccccc3)cnc2SCC(=O)Nc2ccc(C)cc2C)cc1 | 0% | -29 | 26µM* | -10% | ? | -1%
CCN1C(=NCCc2ccccn2)N[C@@H](c2cccc(C(F)(F)F)c2)C(C(=O)OC)=C1C | 1% | ? | 16µM* | -10% | 11µM* | -9%

Bioassay records as filed in PubChem.
